Drawing on PubChem BioAssay (NCI), this text covers growth inhibition for nine compounds.

Experiment [1] is described as follows: NCI Yeast Anticancer Drug Screen. Data for the rad50 strain (AID 155).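 Also: 0% = growth of vehicle-only cultures of the same strain.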 To be noted: S. cerevisiae rad50 strain growth inhibition, hits give high values. An outline of the steps: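 Growth of the mutant yeast was measured after compound exposure and referenced to vehicle-treated cultures.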
Experiment [2] in a line: NCI Yeast Anticancer Drug Screen. Data for the mec2-1 strain (AID 157). Conditions: S. cerevisiae mec2-1 strain, hits give high values. A digest of the protocol:
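Mutant yeast (mec2-1) grown with compound; growth inhibition relative to vehicle control reported.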

A short description of experiment [3]: NCI Yeast Anticancer Drug Screen. Data for the sgs1 mgt1 strain (AID 161).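 Also: 0% = growth of cultures given vehicle only.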 Conditions: S. cerevisiae sgs1 mgt1 strain, hits give high values. An outline of the steps:
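Percent growth inhibition was derived by comparing compound-exposed mutant yeast with vehicle-exposed cultures. The strain carries alterations in DNA damage repair.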

Experiment [4] can be described thus: NCI Yeast Anticancer Drug Screen. Data for the cln2 rad14 strain (AID 165).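 Also: 0% = growth equal to vehicle treated cultures.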 Conditions: S. cerevisiae cln2 rad14 strain, hits give high values. A digest of the protocol: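 Readout is yeast growth inhibition versus vehicle-treated controls, using a strain with cln2 and rad14 alterations exposed to compound.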
Experiment [5] can be described thus: NCI Yeast Anticancer Drug Screen. Data for the bub3 strain (AID 167). Conditions: S. cerevisiae bub3 mutant strain, hits give high values. An outline of the steps: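 Whole-cell yeast assay. The mutant strain was incubated with compounds, and growth inhibition was determined by comparison with vehicle-treated cells.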
Experiment [6] is described as follows: NCI Yeast Anticancer Drug Screen. Data for the mlh1 rad18 strain (AID 175). To be noted: S. cerevisiae mlh1 rad18 strain growth inhibition, hits give high values. An outline of the steps: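 Genetically defined yeast (DNA repair-deficient) exposed to compounds; growth inhibition determined relative to vehicle.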
[7] abbreviates: at 5.0 µM (retest, dose inferred, filed as 0.5).
[8] abbreviates: at 50.0 µM (retest, dose inferred, filed as 5.0).

This is part of a sample that, as a whole, favours compounds with a hit. Of some 79,000 tested, about 15% had one in any assay. A number with no mark means an inactive call. Calls of active or inactive are those of the source. Rule as the data show it: active = growth inhibition above about 70%; inactive = the rest.

With `CC(C)OP(=O)(OC(C)C)/C(I)=N/Nc1ccc([N+](=O)[O-])cc1`, the growth inhibition was -7% in experiment [1] (setting [7]); -1% in experiment [1] (setting [8]); 68.7% in experiment [1] (at 50.0 µM); -6% in experiment [2] (setting [7]); 8% in experiment [2] (setting [8]); 13.9% in experiment [2] (at 50.0 µM). Also, the growth inhibition in experiment [3] (setting [7]) is 6%; in experiment [3] (setting [8]) it was 37%; in experiment [3] (at 50.0 µM), 38.4%; in experiment [4] (setting [7]) it was -14%; in experiment [4] (setting [8]) it was 14%; in experiment [4] (at 50.0 µM), 13.1%. Further, the growth inhibition in experiment [5] (setting [7]) is 1%; in experiment [5] (setting [8]), -1%; in experiment [5] (at 50.0 µM), 61.7%; in experiment [6] (setting [7]) it was 9%; in experiment [6] (setting [8]) it was 4%; in experiment [6] (at 50.0 µM) it was 70%.
As for `COc1cccc2c1OC(c1ccc(Cl)cc1)C([N+](=O)[O-])=C2` (configuration not stated), the growth inhibition in experiment [1] (setting [7]) was 94% (active); in experiment [1] (setting [8]) it was 96% (active); in experiment [1] (at 50.0 µM), 85.7% (active); in experiment [2] (setting [7]), 95% (active); in experiment [2] (setting [8]), 95% (active); in experiment [2] (at 50.0 µM), 89% (active). The growth inhibition was 93% (active) in experiment [3] (setting [7]); 96% (active) in experiment [3] (setting [8]); 87.6% (active) in experiment [3] (at 50.0 µM); 86% (active) in experiment [4] (setting [7]); 95% (active) in experiment [4] (setting [8]); 81.8% (active) in experiment [4] (at 50.0 µM). For the same compound, the growth inhibition in experiment [5] (setting [7]) was 97% (active); in experiment [5] (setting [8]) it was 96% (active); in experiment [5] (at 50.0 µM) it was 85.5% (active); in experiment [6] (setting [7]), 96% (active); in experiment [6] (setting [8]), 95% (active); in experiment [6] (at 50.0 µM) it was 84% (active).
As to `Cc1ccc(-c2oc(C=Nc3ccccc3)c([N+](=O)[O-])c2-c2ccc(C)cc2)cc1`, the growth inhibition in experiment [1] (setting [7]) was 11%; in experiment [1] (setting [8]), 72% (active); in experiment [1] (at 50.0 µM) it was 73.3% (active); in experiment [2] (setting [7]), 13%; in experiment [2] (setting [8]) it was 70% (active); in experiment [2] (at 50.0 µM) it was 64.5%. Further, the growth inhibition is 26% in experiment [3] (setting [7]); 73% (active) in experiment [3] (setting [8]); 70.9% (active) in experiment [3] (at 50.0 µM); 36% in experiment [4] (setting [7]); 74% (active) in experiment [4] (setting [8]); 42.2% in experiment [4] (at 50.0 µM). Also, the growth inhibition in experiment [5] (setting [7]) is 46%; in experiment [5] (setting [8]), 95% (active); in experiment [5] (at 50.0 µM), 41.7%; in experiment [6] (setting [7]) it was 52%; in experiment [6] (setting [8]), 91% (active); in experiment [6] (at 50.0 µM), 75.8% (active).
For `Clc1nc(Cl)nc(N2CCCc3ccccc32)n1`, the growth inhibition is -24% in experiment [1] (setting [7]); 78% (active) in experiment [1] (setting [8]); 69.1% in experiment [1] (at 50.0 µM); -10% in experiment [2] (setting [7]); 78% (active) in experiment [2] (setting [8]); 70.9% (active) in experiment [2] (at 50.0 µM). The growth inhibition in experiment [3] (setting [7]) was -19%; in experiment [3] (setting [8]), 67%; in experiment [3] (at 50.0 µM), 85.9% (active); in experiment [4] (setting [7]), 22%; in experiment [4] (setting [8]) it was 56%; in experiment [4] (at 50.0 µM) it was 74.7% (active). The growth inhibition was -10% in experiment [5] (setting [7]); 91% (active) in experiment [5] (setting [8]); 79% (active) in experiment [5] (at 50.0 µM); 2% in experiment [6] (setting [7]); 82% (active) in experiment [6] (setting [8]); 74.3% (active) in experiment [6] (at 50.0 µM).
With `CC(C)C1(C)C(C#N)(C#N)C1(C#N)C#N`, the growth inhibition in experiment [1] (setting [7]) is -94%; in experiment [1] (setting [8]), 94% (active); in experiment [1] (at 50.0 µM), 79.8% (active); in experiment [2] (setting [7]), -35%; in experiment [2] (setting [8]), 92% (active); in experiment [2] (at 50.0 µM), 91.5% (active). The growth inhibition in experiment [3] (setting [7]) is -46%; in experiment [3] (setting [8]), 90% (active); in experiment [3] (at 50.0 µM) it was 95.5% (active); in experiment [4] (setting [7]) it was -46%; in experiment [4] (setting [8]), 22%; in experiment [4] (at 50.0 µM), 48.4%. The growth inhibition in experiment [5] (setting [7]) is -39%; in experiment [5] (setting [8]), 91% (active); in experiment [5] (at 50.0 µM), 92% (active); in experiment [6] (setting [7]), -77%; in experiment [6] (setting [8]), 94% (active); in experiment [6] (at 50.0 µM) it was 95.8% (active).
Turning to `CCCCOC(=O)C(=O)/C(=C/N1C(=O)/C(=C/C(C)=C/c2ccccc2)SC1=S)C(=O)C=C(C)C`, the growth inhibition in experiment [1] (setting [7]) is 0%; in experiment [1] (setting [8]), 8%; in experiment [1] (at 50.0 µM) it was 39.7%; in experiment [2] (setting [7]), -13%; in experiment [2] (setting [8]), 10%; in experiment [2] (at 50.0 µM) it was 63.4%. Also, the growth inhibition in experiment [3] (setting [7]) was -10%; in experiment [3] (setting [8]), 5%; in experiment [3] (at 50.0 µM), 50.5%; in experiment [4] (setting [7]), -25%; in experiment [4] (setting [8]), 11%; in experiment [4] (at 50.0 µM) it was 46.8%. Besides, the growth inhibition in experiment [5] (setting [7]) was -10%; in experiment [5] (setting [8]) it was 26%; in experiment [5] (at 50.0 µM) it was 68%; in experiment [6] (setting [7]), 1%; in experiment [6] (setting [8]), 14%; in experiment [6] (at 50.0 µM) it was 71.1% (active).
Consider `O=C(N/C(=C\c1cccc([N+](=O)[O-])c1)c1nc2ccccc2s1)c1ccccc1`, for which the growth inhibition in experiment [1] (setting [7]) was 36%; in experiment [1] (setting [8]) it was 98% (active); in experiment [1] (at 50.0 µM), 98.5% (active); in experiment [2] (setting [7]) it was 29%; in experiment [2] (setting [8]), 98% (active); in experiment [2] (at 50.0 µM), 98.6% (active). In addition, the growth inhibition in experiment [3] (setting [7]) was 55%; in experiment [3] (setting [8]), 98% (active); in experiment [3] (at 50.0 µM) it was 98.9% (active); in experiment [4] (setting [7]) it was 12%; in experiment [4] (setting [8]), 98% (active); in experiment [4] (at 50.0 µM) it was 98.1% (active). Moreover, the growth inhibition in experiment [5] (setting [7]) is 40%; in experiment [5] (setting [8]), 98% (active); in experiment [5] (at 50.0 µM), 97.8% (active); in experiment [6] (setting [7]) it was 29%; in experiment [6] (setting [8]), 98% (active); in experiment [6] (at 50.0 µM), 98.2% (active).
Take `Nc1c(NCc2ccccc2)ccc2ncccc12`: the growth inhibition in experiment [1] (setting [7]) was -10%; in experiment [1] (setting [8]) it was 93% (active); in experiment [1] (at 50.0 µM), 95.2% (active); in experiment [2] (setting [7]), -17%; in experiment [2] (setting [8]), 97% (active); in experiment [2] (at 50.0 µM), 93.4% (active). Further, the growth inhibition in experiment [3] (setting [7]) was -7%; in experiment [3] (setting [8]), 94% (active); in experiment [3] (at 50.0 µM), 93.2% (active); in experiment [4] (setting [7]) it was -7%; in experiment [4] (setting [8]) it was 71% (active); in experiment [4] (at 50.0 µM), 96.4% (active). In addition, the growth inhibition is 2% in experiment [5] (setting [7]); 93% (active) in experiment [5] (setting [8]); 98% (active) in experiment [5] (at 50.0 µM); 6% in experiment [6] (setting [7]); 96% (active) in experiment [6] (setting [8]); 98.1% (active) in experiment [6] (at 50.0 µM).
On to `OCC1CCCCCCCCCCC1`, for which the growth inhibition in experiment [1] (setting [7]) was -2%; in experiment [1] (setting [8]) it was 90% (active); in experiment [1] (at 50.0 µM) it was 98.2% (active); in experiment [2] (setting [7]), 0%; in experiment [2] (setting [8]) it was 66%; in experiment [2] (at 50.0 µM), 75.2% (active). Besides, the growth inhibition is 1% in experiment [3] (setting [7]); 22% in experiment [3] (setting [8]); 94.3% (active) in experiment [3] (at 50.0 µM); 1% in experiment [4] (setting [7]); 30% in experiment [4] (setting [8]); 92.3% (active) in experiment [4] (at 50.0 µM). Further, the growth inhibition is 10% in experiment [5] (setting [7]); 58% in experiment [5] (setting [8]); 94.7% (active) in experiment [5] (at 50.0 µM); -1% in experiment [6] (setting [7]); 51% in experiment [6] (setting [8]); 89.2% (active) in experiment [6] (at 50.0 µM).
